Inconclusive results are not listed. Activity calls are given as the source filed them. The call rests on the fitted dose curve; in most records, active means well fitted inhibition curve with a large enough effect; inconclusive means small, poorly fitted or top-dose-only effect; inactive means flat fitted curve, though single readings scatter.
target: Galactokinase (Homo sapiens) (UniProt P51570); test: qHTS for Inhibitors of Human Galactokinase (GALK): SAR round 3; conditions: ADP detection luminescence, 1 h; series mostly up to 57.5 µM
Method in brief: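 Cherry-picked actives were retested in quantitative dose format against 5 nM human galactokinase, using 100 µM galactose and 35 µM ATP at pH 8.0 (HEPES, MgCl2, NaCl). After 1 h at room temperature, product was quantified by luminescence.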

Chain of Galactokinase (Homo sapiens) (P51570 whole entry, looked up): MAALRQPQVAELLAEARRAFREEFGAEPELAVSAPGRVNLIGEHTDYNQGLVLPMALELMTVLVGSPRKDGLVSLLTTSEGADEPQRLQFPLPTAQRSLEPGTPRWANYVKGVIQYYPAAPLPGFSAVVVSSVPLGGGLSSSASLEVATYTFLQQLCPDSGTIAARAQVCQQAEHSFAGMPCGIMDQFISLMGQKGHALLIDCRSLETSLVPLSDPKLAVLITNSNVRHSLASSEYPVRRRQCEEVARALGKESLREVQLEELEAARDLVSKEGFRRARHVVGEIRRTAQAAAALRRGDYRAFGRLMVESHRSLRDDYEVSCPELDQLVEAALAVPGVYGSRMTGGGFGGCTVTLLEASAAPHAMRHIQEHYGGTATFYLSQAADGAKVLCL

Potency, inactive:
O=C(Nc1nnc(S(=O)(=O)N2CCOCC2)s1)c1cccc(Br)c1
O=C1C2=C(CN1c1ccccc1)NC(Nc1nc3ccccc3o1)=NC2c1ccccc1Cl (centres undefined)
CC(C)c1nc(Nc2nc3ccccc3o2)nc2c1CCCC2
CNC(=O)C1=C(C)NC(Nc2nc3ccccc3o2)=NC12CCCC2
O=c1cc(CN2CCCN(c3ccc(C(F)(F)F)cn3)CC2)nc2ccccn12
CN(C)c1ccc(C2N=C(Nc3nc4ccccc4o3)NC3=C2C(=O)CCC3)cc1 (centres undefined)
O=C1CCCC2=C1C(c1[nH]ncc1Cl)N=C(Nc1nc3cc(F)ccc3o1)N2 (centres undefined)
CC1(C)CC(=O)C2=C(C1)NC(Nc1nc3ccccc3o1)=NC21CCCCC1
CC1(C)N=C(Nc2nc3ccccc3o2)NC2=C1C(=O)CCC2
COC(=O)c1ccc2nc(NC3=NC(c4[nH]ncc4Cl)C4=C(CCCC4=O)N3)oc2c1 (centres undefined)
CC1=C(C(=O)c2ccccc2)C(c2ccccc2Cl)N=C(Nc2nc3ccccc3o2)N1 (centres undefined)
COc1cccc2nc(Nc3nc4ccccc4o3)nc(-c3ccccc3Cl)c12
COc1cccc(C2N=C(Nc3nc4ccccc4o3)NC3=C2C(=O)CCC3)c1 (centres undefined)
O=C1CCCC2=C1[C@@]1(CCC(c3ccccc3)C1)N=C(Nc1nc3ccccc3o1)N2 (some centres undefined)
O=C1CCCC2=C1C(c1[nH]ncc1Cl)N=C(Nc1nc3cc([S+](=O)([O-])N4CCOCC4)ccc3o1)N2 (centres undefined)
O=C1CCCC2=C1C(c1[nH]ncc1Cl)N=C(Nc1nc3cccc(Cl)c3o1)N2 (centres undefined)
O=C1C2=C(CN1Cc1ccccc1)NC(Nc1nc3ccccc3o1)=NC2c1ccccc1Cl (centres undefined)
O=C1CCCC2=C1C(c1[nH]ncc1Cl)NC(=NCc1cccs1)N2 (centres undefined)
Cc1nc(C2=NC(c3ccccc3Cl)C3=C(CCCC3=O)N2)cs1 (centres undefined)
Cc1cccc2oc(NC3=NC(c4[nH]ncc4Cl)C4=C(CCCC4=O)N3)nc12 (centres undefined)
O=C1NC2=C(C(=O)CCC2)C(c2ccccc2Cl)N1 (centres undefined)
O=C1CCCC2=C1C(c1c(Cl)cccc1Cl)N=C(Nc1nc3ccccc3o1)N2 (centres undefined)
O=C1CCCC2CC(Nc3nc4ccccc4o3)CC(c3ccccc3)C12 (centres undefined)
O=C1CCCC2=C1C(c1[nH]ncc1Cl)N=C(c1nc3ccccc3o1)N2 (centres undefined)
Cc1nc(CN=C2NC3=C(C(=O)CCC3)C(c3[nH]ncc3Cl)N2)cs1 (centres undefined)
Cc1ccc(C2N=C(Nc3nc4ccccc4o3)NC3=C2C(=O)CCC3)s1 (centres undefined)
CN(Cc1ccccc1)C(=O)C1CCN(Cc2cccc3ccccc23)CC1
Cc1cc(NC2=NC(c3[nH]ncc3Cl)C3=C(CCCC3=O)N2)no1 (centres undefined)
CC1=C(C(=O)N(C)c2ccccc2C)C(c2ccccc2Br)N=C(Nc2nc3ccccc3o2)N1 (centres undefined)
O=C1CCCC2=C1C(c1[nH]ncc1Cl)NC(=NCc1nccs1)N2 (centres undefined)
Cc1nc(Nc2nc3ccccc3o2)nc2c1CCCC2
O=C1CCCC2=C1C1(CCCC1)N=C(Nc1nc3ccccc3o1)N2
O=C1CCCC2=C1C(c1cccc(C(F)(F)F)c1)N=C(Nc1nc3ccccc3o1)N2 (centres undefined)
O=C1CCCC2=C1C(c1[nH]ncc1Cl)NC(=NCc1cccnc1)N2 (centres undefined)
COC(=O)c1ccccc1NC(=O)c1ccccc1OC(F)F
O=C1CCCC2=C1C(c1[nH]ncc1Cl)N=C(Nc1nc3c(Cl)cccc3o1)N2 (centres undefined)

Potency, active:
O=C1CCCC2=C1C1(CCSC1)N=C(Nc1nc3ccccc3o1)N2 (centres undefined) 19.3 µM
O=C1CCCC2=C1C1(CCSCC1)N=C(Nc1nc3ccccc3o1)N2 3.43 µM
O=C1CCCC2=C1C(c1ccncc1Cl)N=C(Nc1nc3ccccc3o1)N2 (centres undefined) 19.3 µM

From PubChem BioAssay AID720664 (National Center for Advancing Translational Sciences (NCATS), 2013)
